# Bioassay records deposited in PubChem by National Center for Advancing Translational Sciences (NCATS).
# Pf Dd2 inh: blocks in vitro growth of P. falciparum Dd2; Potency, µM (top dose mostly 28.9 µM), without a hit: top-dose activity, negative = inhibition, most hits filed as inhibitors; 120,000 compounds, 4.3% hits; P. falciparum Dd2 growth, SYBR Green, 72 h; active means well fitted inhibition curve with a large enough effect;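 further: plate controls were DMSO vehicle for no effect and reference drug for full effect; nearly all actives have a fitted effect of over 65% in size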
#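 Readout: SYBR Green fluorescence, 485 nm excitation, 535 nm emission, after ~16 h lysis at 37C. Before that, Dd2-infected red cells (2.5% hematocrit) grew 72 h with compound, 29 uM top final concentration.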
# Active calls of the source: *; i = inactive; [ ] = another dose, or the depositor's remark. The sample as a whole holds a higher share of hits than the screen did. Potency means the concentration at half of the fitted maximal effect.
SMILES,Pf Dd2 inh
Cc1noc(-c2cccc(OC3CN(C(=O)Cc4ccccc4)C3)c2)n1,3%[5.79 µM]
CS(=O)(=O)c1ccc(N2CCN(C(=O)CC3COCCN3)CC2)c(F)c1 (configuration not stated),-13%
Cc1c(C(=O)N2CCC(c3nc4ccccc4s3)CC2)oc2cc(Br)ccc12,-18%
CC(C)c1noc([C@@H]2C[C@H]3C(=O)NCCCCCCN(C(=O)COc4ccc(F)cc4)[C@H]3C2)n1,-6%
COC(=O)c1cccc(C(=O)NC2CCCN(CCCc3ccccc3)C2)c1 (configuration not stated),8.9µM*
O=C(Cc1ccccc1Cl)N1CCC(Cc2nc(-c3ccc(F)cc3)no2)CC1,23%
COCc1nc(C2CCCN(C(=O)NCCC(C)C)C2)no1 (configuration not stated),15%
COc1cc2c(cc1OCc1ccccc1)N(C(=O)c1ccc3[nH]ccc3c1)CC21CCN(C)CC1,-17%
O=C([C@@H]1C[C@@H](O)[C@H](O)[C@@H]2NC(=S)N(c3ccc(F)cc3)[C@@H]21)N1CCCCC1,-19%[44.1 µM]
Cc1ccccc1-c1cc(O)c2c(c1)CN(C(=O)C1CCNCC1)CCO2,-25%
COc1cc(C(=O)N2CCC(c3nc4ccccc4s3)CC2)cc(OC)c1OC,96%
Cc1cc2nc3n(c(=O)c2n1CC(=O)Nc1ccc2c(c1)OCO2)CCC3,i
C#C[C@H]1CN2CC[C@H]1C[C@@H]2CNS(=O)(=O)CCC,i
O=C(NCC1Cn2cccc2C(=O)N1Cc1ccccc1)c1ccncc1 (configuration not stated),-7%
CC(C)NC(=O)N(C1CC1)C1CCOC2(CCN(C(=O)c3ccc4nc[nH]c4c3)CC2)C1 (configuration not stated),35%
O=C(CC1C(=O)NCCN1Cc1ccc(-c2ccccc2)cc1)NCc1ccco1 (configuration not stated),9%
CC(C)c1cc(NCC2CCCCCN2)nc(N)n1 (configuration not stated),16%
CN1CC(=O)N(C2CCCNC2)Cc2c(NCCOc3ccccc3)ncnc21 (configuration not stated),-6%
COCc1nc2nc(-c3ccccc3)c(-c3ccccc3O)cc2n1C,4.5µM*
CC(C)Oc1ccc(CN2C(=O)C3(CCOCC3)CC2c2nnnn2C(C)(C)C)cc1 (configuration not stated),-16%
COCCC(=O)N[C@@H]1CN(Cc2ccccc2)C[C@H]1CO,4%
Cc1ccccc1C(=O)N1CCC(c2nn(Cc3ccccc3)c(=O)[nH]2)CC1,-16%
CNc1ccc(C)cc1C(=O)N1CCC2(CCCN(C)CC2)CC1,10µM*
Cc1nc([C@@H]2CN(C(=O)c3cc(C)n(Cc4ccco4)c3C)C[C@H]2C(N)=O)n[nH]1,8%
COc1ccc2cc1Nc1ccc(cc1)C[C@H](NCC1CC1)C(=O)N(C)[C@@H](C(=O)Nc1ccccc1)C2,4µM*
SMILES,Pf Dd2 inh
CC(=O)NCC(=O)N1CCCC2(COc3ccccc3[S+](=O)([O-])N2)C1 (configuration not stated),5%
COc1cc(OC)cc(N2C(=O)N(CC(=O)c3ccc(F)cc3)c3ccccc3S2(=O)=O)c1,8.9µM*
CNC(=O)[C@@H]1CN(C(=O)c2cccc(OC(F)(F)F)c2)C[C@H]1CO,4%
Cc1ccc(N2C(=O)N(CC(=O)C(C)(C)C)c3ccccc3S2(=O)=O)cc1C,-11%
Cc1ccc(C)c(NC2=C(c3ccc(C(F)(F)F)cc3)C(=O)c3ccccc32)c1,1.4µM*
CN1c2cc(C(=O)Nc3cccc(Cl)c3)ccc2C(=O)N2CCCCCC21 (configuration not stated),i
CCC[C@H]1CN(S(=O)(=O)c2cnn(CCC)c2)C[C@@H]1N,11µM*
COc1ccccc1C(=O)N1CCC2(CC1)c1nccn1-c1ccccc1CN2CC(C)C,0.89µM*
CC(=O)Nc1ccc2c(c1)S(=O)(=O)N=C(CC(C)C)N2CC(C)C,4µM*
CCN1c2cc(C(=O)Nc3ccc(C)c(Cl)c3)ccc2C(=O)N2CCCC21 (configuration not stated),-22%
Clc1ccc(-c2nc(C3CC3)nc3c2CCN(Cc2ccccc2)CC3)cc1,i
COc1ccc(CN2CCOC[C@H](Oc3cccc(C)n3)C2)cc1,i
O=C(NCCSc1c(-c2ccc(Cl)cc2)[nH]c2ccccc12)c1ccc(S(=O)(=O)N2CCOCC2)cc1,8.9µM*
CCc1nn(-c2ccc(OC)cc2)c(Oc2ccccc2F)c1CCC(=O)N(CC)CC,i
O=C(Nc1ccccc1F)N1CC(Oc2cccc(-c3nc(-c4ccccc4)no3)c2)C1,20%[5.79 µM]
O=C(C1CCCC1)N1CC2(CCN(C3COC3)CC2)Cc2ccccc21,17%
OC[C@@H]1O[C@H](CNCc2ccc(F)cc2)[C@H](N2CCCC2)[C@@H]1O,i
CN1CCN(c2ccc(C(=O)N3CCC(n4cnnc4)CC3)cc2)CC1,-13%
O=C([C@@H]1C[C@H](Oc2cccnc2)CN1C(=O)CC1CCCCC1)N1CCCC1,i
O=C(NCc1cccnc1)c1ccc(-c2ccc(N3CCSCC3)nc2)cc1,i
O=C(C1CC1)N1CCc2cc(Br)cc(S(=O)(=O)N3CCN(c4ccccc4)CC3)c21,21%
O=C(Nc1ccccc1F)N1[C@H]2CC[C@@H]1c1cncnc1C2,11%
C=CCNC(=O)c1cn2c(n1)CN(C(=O)OC)CC2,9%[44.1 µM]
Cn1ncc(N2CCN(c3cc(C4CC(O)C4)nc(N)n3)CC2)cc1=O (configuration not stated),-18%
Cc1cc(C)c2c(C)c(C(=O)N3CCC(c4nc5ccccc5s4)CC3)oc2c1,8.9µM*
SMILES,Pf Dd2 inh
CC(=O)N1Cc2ccccc2CC2(CCCCN2CC2CCOCC2)C1 (configuration not stated),-17%
O=C(c1ccc(F)cc1)N1CCC(OC2CCN(Cc3ccccc3)CC2)CC1,11µM*
C=C[C@H]1CN2CC[C@H]1C[C@@H]2CNS(=O)(=O)c1ccc(Cl)cc1,-6%[44.1 µM]
COc1ccc(Cl)cc1-c1ccc2c(c1)C(=O)N1CCN(C(=O)CC(C)(C)C)C[C@@H]1C(=O)N2,i
Cn1ccnc1CNC(=O)C[C@@H]1C[C@H]2O[C@H](CNC(=O)NC3CCCCC3)[C@@H](O)[C@H]2O1,2%
CN1C(=O)CCCCC1C(=O)N1CCc2ccccc2C1 (configuration not stated),-24%
Fc1ccc(CN2CCOC[C@H](Oc3ccccc3)C2)cc1,13µM*
CN1C(=O)Cc2cc(S(=O)(=O)N3CCN(c4ccc(Cl)cc4)CC3)ccc21,-1%
CCC(C)NC(=O)C1COC2(CCN(C(=O)c3cccc(OC)c3)CC2)N1C(=O)c1ccccc1C (configuration not stated),-17%
Cc1ccc(C2=NC3(CCN(C(=O)c4cccc(C)c4)CC3)ON2)cc1,-10%
CCOC(=O)c1ccc(N2C(=O)c3n[nH]c(-c4ccco4)c3C2c2ccc(O)c(OCC)c2)cc1 (configuration not stated),i
